Measurements reported in PubChem BioAssay (NCI).
Where “and” joins values, the source holds several entries; their conditions need not be identical. Equal values may be shown once. Compounds without any hit were thinned out: in the full panel of roughly 83,000, 20% have a hit.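 Assay: single dose, 48 h. Readout: percent growth (0 = no net growth; negative = cell death). Active: <10.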 Calls of active or inactive are those of the source.

Test system: MDA-MB-468 breast
Assay: NCI-60 one-dose screen, 48 h (100 = growth as untreated, 0 = no growth, -100 = all killed)
Settings: 10 µM unless noted

| SMILES | growth |
| --- | --- |
| NC(CSC(c1ccccc1)(c1ccccc1)c1ccc(F)cc1)C(=O)O (stereo not given) | -41% (active) |
| CCN(CC)CCOc1ccc(/C(=C(\C)c2ccc(OC)c(F)c2)c2ccc(Cl)cc2)cc1 | 81.6% (inactive) |
| COc1ccc(/C(=C\c2cc(OC)c(OC)c(OC)c2)C(=O)Nc2nc3ccc(Cl)cc3s2)cc1 | 96.4% (inactive) |
| CN1CCCc2cc(/C=C3\SC(=S)N(C(Cc4ccc(O)cc4)C(=O)O)C3=O)ccc21 (stereo not given) | 93.6% (inactive) |
| Cn1cc(-c2nc(-c3c[nH]c4ccncc34)cs2)c2ccccc21 | -12.2% (active) |
| O=C(O)CCCCNC(=O)c1ccccc1 | 97.7% (inactive) |
| CCN(CC)CCCN1C(=O)c2c(c(C)c3c(oc4cc(OC)ccc43)c2C)C1=O | 116% (inactive) |
| O=C(NNc1nc2cc(F)c(F)cc2n2c(CN3CC4CNCC4C3)ccc12)c1cnccn1 (stereo not given) | -4.58% (active) |
| CC(=O)c1ccc(C)c(N)c1 | 104% (inactive) |
| Clc1ccc(-c2nc(NCCc3ccccc3)nc3c(NCCc4ccccc4)cnn23)cc1 | 47.8% (inactive) |
| C=C1C(=O)O[C@H]2[C@H]1CC/C(Cn1cc(-c3ccc(OC)cc3)nn1)=C\CC[C@@]1(C)O[C@@H]21 | -42.8% (active) |
| CC1=NN2C(=NC3=C(CCC/C3=C\c3ccc(Cl)cc3)C2c2ccc(Cl)cc2)S1 (stereo not given) | 95.6% (inactive) |
| C(=C\c1c[nH]c2ccccc12)/c1ccc2ccccc2n1 | 68.5% (inactive) |
| CCCCC1=C(Br)C(=O)c2ncccc2C1=O | 84.2% (inactive) |
| N#Cc1cccc(-c2ccc3c(c2)NC(=O)/C3=C\c2ccc[nH]2)c1 | -20.1% (active) |
| O=C(CSc1nc2ccccc2c(=O)n1-c1ccc(Cl)c(Cl)c1)Nc1ccc(S(=O)(=O)Nc2ccc(Cl)nn2)cc1 | 116% (inactive) |
| C=C1CCC2C3(C)COC(c4ccccc4)OC3CCC2(C)C1C/C=C1/C(=O)OCC1O (stereo not given) | 30.6% (inactive) |
| O=C(CCC(=O)N/N=C/c1ccccc1O)N/N=C/c1ccccc1O | 62.8% (inactive) |
| O=C1OCC2=C1C(c1cccc(Br)c1)c1cc3c(cc1N2CCO)CCC3 (stereo not given) | -3.99% (active) |
| CCn1c(SCC(=O)Nc2cccc(C(=O)/C=C/c3ccc(C)cc3)c2)nc2ccccc2c1=O | 58.7% (inactive) |

| SMILES | growth |
| --- | --- |
| O=C(O)c1ccccc1N=Cc1ccccc1 | 112% (inactive) |
| CCN(CC)c1ccc(/C=N\NC(=O)c2cccc(Nc3ccnc(C(F)(F)F)c3)c2)c(O)c1 | 24.6% (inactive) |
| Cc1ccc(O)c(NC(=O)c2cccc(Nc3ccnc(C(F)(F)F)c3)c2)c1 | 46% (inactive) |
| Cc1cccc(/C=C\C(=O)c2ccccc2)c1 | 105% (inactive) and 99% (inactive) |
| O=C(Nc1ccc(Cl)c(Cl)c1)Nc1c(Oc2ccc(Cl)c(Cl)c2)ccc(Cl)c1S(=O)(=O)O | -5.92% (active) |
| O=C1c2ccccc2CCC12OC2c1cn(-c2ccccc2)nc1-c1ccc(Cl)cc1 (stereo not given) | 92.5% (inactive) |
| CC(C)=CCC[C@](C)(O)[C@H]1CC[C@]2(C)[C@@H]1CC[C@@H]1[C@@]3(C)Cc4nccnc4C(C)(C)[C@@H]3CC[C@]12C | 69.4% (inactive) |
| COc1cccc(C(=O)OCCn2nc3c4c(cccc42)C(=O)c2ccccc2-3)c1O | 24.9% (inactive) |
| N[C@@H](Cc1cn(-c2ccnc3ccccc23)nn1)C(=O)O | 108% (inactive) |
| CN(C1c2ccccc2Oc2ccccc21)S(=O)(=O)c1cc(Cl)ccc1Cl | 18.9% (inactive) |
| CC(C)NCCCCCNc1cc(O)cc2cccnc12 | 18.6% (inactive) |
| Cc1c(-n2nnc(-c3nc4ccccc4s3)c2N)c(=O)n(-c2ccccc2)n1C | 110% (inactive) |
| CC(C)(C)n1cc(-c2ccnc(NCCCNS(=O)(=O)c3cccc(F)c3)c2)c(-c2cccc(O)c2)n1 | 25.9% (inactive) |
| CN1CCC(COc2cnc(-c3cccc(Cn4nc(-c5cccc(C#N)c5)ccc4=O)c3)nc2)CC1 | 87.4% (inactive) |
| O=C1CS/C(=N/c2nnc(-c3ccc(O)cc3)s2)N1 | 116% (inactive) |
| CCN(CC)CCCCNc1ccc(NCCCCN(CC)CC)c2c1C(=O)c1ccccc1C2=O | 106% (inactive) |
| CCOC(=O)C1=C(CSC(=S)N(C2CCCCC2)C2CCCCC2)N(C)C(=O)NC1c1ccccc1 (stereo not given) | 47.3% (inactive) |
| CC1(C)C(=O)CC[C@]2(C)[C@H]3C(=O)C=C4[C@@H]5C[C@@](C)(C(=O)NCCNCCN)CC[C@]5(C)CC[C@@]4(C)[C@]3(C)CC[C@@H]12 | 114% (inactive) |
| O=C1Nc2ccccc2/C1=C\c1nc(C2CCN(S(=O)(=O)c3ccc(F)cc3)CC2)n2ccccc12 | 70.6% (inactive) |
| COc1cc(-c2nn(-c3cccc(NC(=O)CCN4CCN(C)CC4)c3)cc2-c2ccncc2)ccc1Cl | 18.2% (inactive) |
